PubChem BioAssay (EPA / NIEHS)
Activity calls are given as the source filed them. How the source made its calls: active means hit-call score of the fitted dose curve at least 0.9, where 1 is the maximum; inactive means score below 0.9.

Test: BSK_CASM3C_Proliferation: Cell Proliferation Assessment in the BioMAP Diversity Plus: CASM3C Assay (AID 2283047);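 further: sulforhodamine B total protein stain as relative cell number at 560 nm; sub-confluent cells exposed 48 h before staining; fitted both ways against DMSO so gain or loss of cell number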
Settings: primary human coronary artery smooth muscle cells
With `CC(C)(C)OOC(C)(C)CCC(C)(C)OOC(C)(C)C` the outcome was “inactive”.
In the case of `c1ccc2c(c1)oc1ccccc12`, the outcome is reported as “inactive”.
In the case of `Nc1ccc([N+](=O)[O-])cc1`, the outcome is reported as “inactive”.
With `Nc1ccc(Oc2ccc(N)cc2)cc1` the outcome was “inactive”.
In the case of `COC(=O)c1ccccc1N`, the outcome is reported as “inactive”.
For `c1ccc2c(c1)-c1cccc3cccc-2c13`, the outcome was “inactive”.
For `O=P(OCCCl)(OCCCl)OCCCl`, the outcome was “inactive”.
For `CC(C)(OOC(C)(C)c1ccccc1)c1ccccc1`, the AC50 was 30.3 µM (active).
In the case of `CC(C)N(Cc1ccccc1)C(=O)C(C)(C)C`, the outcome is reported as “inactive”.
With `CS(=O)(=O)NC(=O)c1cc(Oc2ccc(C(F)(F)F)cc2Cl)ccc1[N+](=O)[O-]` the outcome was “inactive”.
With `[O-][Cl+]O` the outcome was “inactive”.
With `CCN(CC)CCO` the outcome was “inactive”.
With `O=C(Oc1ccc(Br)cc1)N1CCN2CCC1CC2` the outcome was “inactive”.
For `O=[N+]([O-])C(Br)(CO)CO`, the AC50 was 24.7 µM (active).
With `c1ccc(C2CO2)cc1` (stereo unspecified) the outcome was “inactive”.
In the case of `c1ccc(N=Nc2ccccc2)cc1`, the outcome is reported as “inactive”.
With `CCC[CH2][Sn]([Cl])([CH2]CCC)[CH2]CCC` the AC50 was 0.148 µM (active).
For `COP(=S)(OC)SCN1C(=O)c2ccccc2C1=O`, the outcome was “inactive”.
For `[Cl-].[Cl-].[Hg+2]`, the AC50 was 29.3 µM (active).
In the case of `CCN(CC)N=O`, the outcome is reported as “inactive”.
With `Nc1ccc(N=Nc2ccccc2)cc1` the outcome was “inactive”.
In the case of `CCOC(=O)[C@]1(c2ccccc2)Oc2ccccc2[C@@H]1N`, the outcome is reported as “inactive”.
With `c1ccc(NNc2ccccc2)cc1` the outcome was “inactive”.
For `CCCCCOC(=O)c1ccccc1C(=O)OCCCCC`, the outcome was “inactive”.
For `CCCCCCCCOC(=O)c1ccc(C(=O)OCCCCCCCC)c(C(=O)OCCCCCCCC)c1`, the outcome was “inactive”.
For `O=[N+]([O-])c1ccc(Oc2ccc(Cl)cc2Cl)cc1`, the outcome was “inactive”.
